Reference: PubChem BioAssay AID1259422 (The Scripps Research Institute Molecular Screening Center, 2018)
“And” between values parts separate entries of the source, which are not always exact repeats. Identical values can stand only once. About 9,300 (1.5%) of roughly 640,000 compounds were called active. The entries come from a sample that favours actives as a whole. Unmarked numbers belong to inactive results. Cut-off read from the data, not from the text of the source: active = inhibition above about 32%; inactive = the rest.

Assay: TEAD-YAP interaction inhibition, primary screen, TEAD-YAP interaction inhibitor project, luminescence, HEK-TIYL cells (AID 1259422);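 note: 0% = median of test compound wells and 100% = reference inhibitor wells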
Details: TEAD-Gal4/YAP UAS-luciferase luminescence, at 9.12 µM, active compounds read high

**Q.** With `CCc1ccc(-c2nc3cc(NC(=O)c4ccc(Cl)cc4)ccc3o2)cc1` as the compound, how does the inhibition read?
**A.** The inhibition was 7.97%.

**Q.** Which inhibition does the source give for `CSCCC(=O)Nc1nc2ccccc2[nH]1` here?
**A.** Its inhibition is -12.9%.

**Q.** Which inhibition does the source give for `COc1ccc(Nc2cc(=O)oc3ccccc23)cc1` here?
**A.** The inhibition was 36.2% (active).

**Q.** Which inhibition does the source give for `CC(=O)Nc1cccc(-c2nc3cccnc3s2)c1` here?
**A.** Its inhibition is -43.1%.

**Q.** With `COc1ccccc1NC(CNS(=O)(=O)c1ccc(Cl)cc1)c1ccccc1` (stereo unspecified) as the compound, how does the inhibition read?
**A.** Its inhibition is -1.96%.

**Q.** Which inhibition does the source give for `CCN(CC)CCn1c(=S)sc2c(=O)n(-c3ccccc3OC)c(SCc3ccccc3Cl)nc21` here?
**A.** Its inhibition is -5.55%.

**Q.** Which inhibition does the source give for `Cc1cc(C(=O)NC(C)c2ccccc2)c2ccccc2n1` (stereo unspecified) here?
**A.** Its inhibition is 5.1%.

**Q.** Which inhibition does the source give for `COC(=O)NCC(C)OC(=O)Nc1ccc(C)cc1` (stereo unspecified) here?
**A.** Its inhibition is -12.2%.

**Q.** With `COc1ccc2nc3oc(C(=O)NC4CC4)cc3cc2c1` as the compound, how does the inhibition read?
**A.** Its inhibition is -62.4%.

**Q.** With `CCOc1ccccc1C(=O)NCc1ccc2c(c1)cc(C)n2C` as the compound, how does the inhibition read?
**A.** Its inhibition is 51.1% (active).

**Q.** Which inhibition does the source give for `Cc1c(CN2CCCC(CNC(=O)c3ccc4c(c3)OCO4)C2)[nH]c2ccccc12` (stereo unspecified) here?
**A.** The inhibition was 13.5%.

**Q.** Which inhibition does the source give for `CCN1/C(=C/c2cc(C)[n+](N3CCN(C)CC3)c(C)c2)Sc2ccccc21` here?
**A.** The inhibition was 75.1% (active).

**Q.** For `Cn1nccc1Nc1cc(Nc2ccc(N3CCOCC3)cc2)ncn1`, which inhibition is on record?
**A.** The inhibition was 2.78%.

**Q.** With `OCCNc1nc(Nc2ccc(N3CCOCC3)cc2)nc2c1ncn2-c1ccccc1` as the compound, how does the inhibition read?
**A.** Its inhibition is 28.7%.

**Q.** With `Cc1cccc2c(N)c3c(nc12)CCCC3` as the compound, how does the inhibition read?
**A.** Its inhibition is -0.9%.

**Q.** Which inhibition does the source give for `Cc1nc2c(c(=O)[nH]1)CN(Cc1cccn1C)CC2` here?
**A.** The inhibition was -16.9%.

**Q.** With `COc1ccc(CNc2c(-c3ccccc3O)nc3cnccn23)cc1` as the compound, how does the inhibition read?
**A.** The inhibition was 67.4% (active).

**Q.** Which inhibition does the source give for `COc1ccc(C(=O)Nc2nc3c(ccc4ccccc43)s2)c(OC)c1` here?
**A.** The inhibition was -16.5% and -1.48%.

**Q.** With `CC(=O)c1ccc(OC(=O)c2ccccc2Cl)cc1` as the compound, how does the inhibition read?
**A.** Its inhibition is 7.46%.

**Q.** With `Cc1cc(Nc2ccc3c(c2)OCO3)nc(Nc2cccc(N(C)C)c2)n1` as the compound, how does the inhibition read?
**A.** The inhibition was 2.34%.

**Q.** With `Oc1ccc(-c2cnc3c(NCc4ccco4)nccn23)cc1` as the compound, how does the inhibition read?
**A.** The inhibition was -72.4%.

**Q.** For `C=CC(=O)Nc1ccc(OC)cc1OC`, which inhibition is on record?
**A.** The inhibition was 43.2% (active).

**Q.** Which inhibition does the source give for `CN(C(=O)c1cccs1)C(Cc1ccccc1)C1CCN(C(=O)C2CCOC2)CC1` (stereo unspecified) here?
**A.** The inhibition was -13%.

**Q.** For `Cc1ccc(-c2ncn(-c3ccc(Nc4nccc(-c5cc(F)cc(N6CCOCC6)c5)n4)cc3)n2)nc1`, which inhibition is on record?
**A.** Its inhibition is 8.1%.

**Q.** Which inhibition does the source give for `Cc1cc(Cl)cc(Cl)c1OCCOCCN(C)CCO` here?
**A.** Its inhibition is 3.38%.

**Q.** Which inhibition does the source give for `CCOC(=O)c1nnn(CC(=O)Nc2cccc(C)c2)c1C(=O)OCC` here?
**A.** The inhibition was -6.24%.
